# Bioassay records: PubChem, several laboratories
# AMPAR-TARP mod = modulators of GluA2-stargazin AMPA receptor complexes, primary screen, cell-based, membrane potential dye; HEK293 GluA2+stargazin, membrane potential dye (FDSS), glutamate EC50; hits were called plate by plate, in both directions; Voltage-dependent calcium channel gamma-2 subunit (Mus musculus) + Glutamate receptor 2 …; 40,000 tested, 3.5% active; calls only at 30 µM;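 active = any of four per-well response measures lying three or more SD from its plate-wide compound average, in either direction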
# GIRK2 activator = activators of NPY4-receptor-primed GIRK2 channels, summary, cell-based, HEK293, thallium flux | HEK293 GIRK2/NPY4 cells, thallium flux fluorescence | 34,000 tested, under 10 active | G protein-activated inward rectifier potassium channel 2 (Homo sapiens), P48051 | activation (% efficacy), % for hits at 37.5 µM;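 active = primary screen hit, no activity in plain HEK293 cells, and in GIRK2-only cells above 5% efficacy rising with concentration; inactive = the rest, including fluorescent compounds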;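 note: efficacy is normalized control-subtracted fluorescence 15 s after thallium addition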
# Numbers without * were called inactive; i = inactive; · = not tested or not shown; + = active, no number. The sample as a whole holds a higher share of hits than the screen did.
SMILES,AMPAR-TARP mod,GIRK2 activator
COc1ccc(CC(=O)Nc2cc(C)nn2-c2nc(-c3ccccc3)cs2)cc1,·,i
O=C(CSc1nc(-c2ccco2)cc(C(F)(F)F)n1)N1CCCCCC1,+,·
CCCCNc1ncnc2ccc(Br)cc12,i,·
Cc1cc(NC(=O)C2CCN(C(=O)CSc3nc4ccccc4o3)CC2)no1,·,i
O=C(Cc1csc(SCC(=O)c2ccc3c(c2)OCO3)n1)NCCC1=CCCCC1,·,i
CCOC(=O)Nc1nc(CC(=O)NCc2c(F)cccc2F)cs1,·,i
CC1CC(C)CN(c2ncnc3nc[nH]c23)C1 (stereo unspecified),i,i
CCOc1ccc(NC(=O)C(=O)NCC2CCN(C)CC2)cc1,i,i
Cc1ccccc1-c1ccc(N2CCC(C(=O)NCc3ccco3)CC2)nn1,+,i
COc1ccc(C(=O)NCC(c2cccc(OC)c2)N2CCOCC2)cc1 (stereo unspecified),i,i
CCCN1C(SCC(=O)Nc2cccc(OC)c2)=NS(=O)(=O)c2ccccc21,i,i
COCCN1CCC(CNS(=O)(=O)c2ccc(OCC(C)C)cc2)CC1,i,i
CN(C)C(CNC(=O)C(=O)Nc1ccc2c(c1)OCCO2)c1ccccc1 (stereo unspecified),i,i
Cn1cccc1C(O)CNC(=O)Nc1cccc(C(F)(F)F)c1 (stereo unspecified),i,i
COc1ccc(S(=O)(=O)/N=C2/C=C(Nc3cccc(C)c3)C(=O)c3ccccc32)cc1,+,·
Cc1cc(C)n(CC(=O)Nc2cccc(C#N)c2)c(=O)c1C#N,·,i
COCCN1CCC(CNC(=O)C(=O)NCc2cccs2)CC1,+,i
CCOC(=O)c1ccc(NC(=O)c2ccn(C)n2)cc1,i,i
CCOc1ccc(NC2=C/C(=N/S(=O)(=O)c3ccc(OC)cc3)c3ccccc3C2=O)cc1,i,·
COc1ccccc1CNC(=O)CSc1ccc(NC(=O)c2ccco2)nn1,i,i
COc1ccc(N2CCN(CCCn3c(C)c(C)n4c5c(=O)[nH]c(=O)n(C)c5nc34)CC2)cc1,+,·
Cc1n[nH]c(C)c1S(=O)(=O)N1CCN(c2ccc(-c3ccccn3)nn2)CC1,+,i
CCOc1ccccc1C(=O)NCC1CCN(c2ncccn2)CC1,+,i
CCCN(CCC)S(=O)(=O)c1cc(C(C)C)c(C)cc1OC,i,·
CC(C)(C)N1CC(c2nc3ccccc3n2Cc2ccccc2Cl)CC1=O (stereo unspecified),+,·
COc1cccc(C(CNC(=O)Nc2ccc(Cl)cc2)N2CCOCC2)c1 (stereo unspecified),+,i
O=C(NCCc1c[nH]c2ccccc12)c1csc(NS(=O)(=O)c2ccccc2)n1,i,i
